The sample as a whole holds a higher share of hits than the screen did.
Methyltransferases: Primary Screen for Target Class Profiling of Small Molecule Inhibitors of Methyltransferases; 25,000 compounds, 3.9% hits; AID 1745853, 2022; calls only at 40 µM; purified enzyme, MTase-Glo SAH luminescence; stronger effect = lower value; call rule not given here
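Each enzyme was assayed with SAM and its substrate. SAH formation detected by MTase-Glo luminescence; single-point 40 uM screen[…].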
Calls only; 0 = inactive; + = active, no number; ! = a repeat was not active.

SMILES	Methyltransferases
CC(=O)C=C=C1C(C)(C)CC(O[C@@H]2O[C@H](CO)[C@@H](O)[C@H](O)[C@H]2O)CC1(C)O (stereo partly specified)	0
CCNC(=O)N1CCC(CCOC)(NS(=O)(=O)c2cccc3cccnc23)CC1	0
O=S(=O)(NCCc1nc2ccccc2n1S(=O)(=O)c1ccccc1)c1ccccc1	0
O=C(c1cc(-c2ccccc2)nc2ccccc12)N1CCc2c(nc[nH]c2=O)C1	0
CCC(C)NC(=O)c1ccc2c(=O)n(C)c3nn(CC(=O)Nc4cccc(C)c4)c(=O)n3c2c1 (stereo unspecified)	0
CC(C)COC(=O)OCN1C(=O)CN(CCN2CC(=O)N(COC(=O)OCC(C)C)C(=O)C2)CC1=O	0
CC(C)c1ccccc1NC(=O)N1CCOC(C(F)(F)F)C1 (stereo unspecified)	0
NCCCNCCSP(=O)(O)O	0
CC(C)C(=O)N1CCn2c(nnc2C2CCN(Cc3cc(Cl)ccc3F)C2)C1 (stereo unspecified)	0
CC(C)(O)C1CC=C(C(=O)OCC2OC(Oc3c(O)cc(C(=O)O)cc3O)C(O)C(O)C2O)CC1 (stereo unspecified)	+
Cc1ccc(Cn2c(=O)c3ccc(C(=O)NC(C)C)cc3n3c(=O)n(Cc4ccccc4)nc23)cc1	0
CC/C=C\CCO[C@@H]1O[C@H](CO)[C@@H](O)[C@H](O)[C@H]1O	+
CCCCN1C(=O)c2cc(C(=O)NCc3ccccc3OCC)nn2CC1(C)C(=O)NC1CCCC1 (stereo unspecified)	0
CC(/C=C/C1=CC2=CC(=O)C(C)(O)C(O)C2=CO1)=C\C(C)CCO (stereo unspecified)	0
CNC(=O)c1cc(C)nc2onc(C3CCCN3C(=O)C(C)(C)C)c12 (stereo unspecified)	0
CC(C)n1nc(C#Cc2ccccc2)c2c(N)ncnc21	0
CCN(CCCNC(=O)CCc1nnc2n(Cc3ccccc3)c(=O)c3ccccc3n12)c1ccccc1	0
CN(C)CC(=O)N1CCn2c3c(c4cc(C5CCCCC5)ccc42)CCCC31 (stereo unspecified)	0
Cn1cc(-c2ccc3c(n2)CN(Cc2ccc(F)cc2)C(=O)CO3)cn1	0
CCCCCNC(=O)c1ccc2c(=O)nc3c(-c4cccc(F)c4)n[nH]n3c2c1	0
N=c1ccn2c(n1)O[C@H]1[C@H](O)[C@@H](CO)O[C@H]12	0
Cc1sc2ccn(CC(C)C)c(=O)c2c1C(=O)N1CCCCC1	0
COc1ncc(-c2ccc3nccc(-c4ccnnc4)c3c2)cc1NS(=O)(=O)c1ccc(F)cc1F	+
O=C(/C=C/c1ccc(O)c(O)c1)OC[C@H]1O[C@@H](OC2CCCCC2O)[C@H](O)[C@@H](O)[C@@H]1O (stereo partly specified)	0
COc1cc(/C=C/C(=O)O[C@H]2[C@H](O)[C@@H](CO)O[C@@]2(CO)O[C@H]2O[C@H](CO)[C@@H](O)[C@H](O)[C@H]2O)ccc1O	0
SMILES	Methyltransferases
CC1(C)CN(C(=O)c2ccnc(-n3cnnc3)c2)CC1(C)O (stereo unspecified)	0
CCCn1c(=O)c2ccc(C(=O)NCC(C)C)cc2n2c(=O)n(CC(=O)NCc3ccc(C)cc3)nc12	0
CCc1ccc(-c2cc3n(n2)CC(C)(C(=O)NC2CCCCC2)N(CCCOC(C)C)C3=O)cc1 (stereo unspecified)	0
O=C(Nc1cccc(Nc2cc(Nc3cccc(C(F)(F)F)c3)ncn2)c1)C1CC1	+
O=C1CCC(N2C(=O)c3ccccc3C2=O)C(=O)N1 (stereo unspecified)	0
Cc1ccc(CNC(=O)C2(C)Cn3nc(C(=O)NCc4ccc(C)o4)cc3C(=O)N2C)cc1 (stereo unspecified)	0
CCOC(=O)c1cc2n(n1)CC(C)(C(=O)NC1CCCCC1)N(Cc1ccc(C)cc1)C2=O (stereo unspecified)	0
Cc1cnc(C2CCOCC2)n1C1CCCN(S(=O)(=O)c2ccccc2)C1 (stereo unspecified)	0
CNCc1ccc(-c2[nH]c3cc(F)cc4c3c2CCNC4=O)cc1	+!
O=C(CCCc1ccccc1)Nc1ccnn1C1CCN(C(=O)CCc2cnccn2)CC1	0
COC(=O)c1ccc2nc(C[C@@H]3C[C@@H](C(C)C)[C@H](CNC(=O)c4cccnc4)C=C3C)[nH]c2c1	0
CC1(C(=O)NC2CCCCCC2)Cn2c(nc3ccccc32)C(=O)N1Cc1cccs1 (stereo unspecified)	0
CCN1CCN(C(=O)c2cn3cc(-c4cccnc4)sc3n2)CC1	0
CCN(CC)C(=O)CCn1ccc2cc(S(=O)(=O)N3CCCCC3)ccc21	0
COc1ccc(N2CCN(C(=O)c3cccc(Nc4nc5ccccc5n5nnnc45)c3)CC2)cc1	0
CCn1cnnc1CC1CCN(C(=O)c2nccc3ccccc23)C1 (stereo unspecified)	0
COc1cc2ncnc(Nc3cc(Br)c(O)c(Br)c3)c2cc1OC	0
CC1CCC2(CO)C(C(=O)O)=CCCC2C1(C)CCc1ccoc1 (stereo unspecified)	+
CC(C)Cn1c(=O)c2ccccc2n2c(SCC(=O)Nc3ccccc3F)nnc12	0
CC(/C=C/C1(O)C2(C)COC1(C)CC(=O)C2)O[C@@H]1O[C@H](CO)[C@@H](O)[C@H](O)[C@H]1O (stereo partly specified)	0
CC(C)CCNC(=O)C1(C)Cn2nc(C(=O)NCc3ccc(F)cc3)cc2C(=O)N1C (stereo unspecified)	0
CC(C)n1c(=O)c2ccc(C(=O)NC3CCCCC3)cc2n2c(=O)n(CC(=O)NCc3ccccc3)nc12	0
COc1ccc(-c2oc3ccc(C)cc3c(=O)c2O)cc1OC	+
Cc1ccc2nc(N)[nH]c(=O)c2c1Sc1ccncc1	+
COc1cnc(-c2ccc(Cn3c(CC(C)(C)C(=O)O)c(SC(C)(C)C)c4cc(OC[C@@H]5Cc6ccccc6N5C(C)=O)ccc43)cc2)nc1	+
SMILES	Methyltransferases
CCSC(=N)N	0
COC[C@H]1CCCN1Cc1nc(C2(O)CCN(C(=O)CC(C)(C)C)CC2)cs1	0
CCCNC(=O)c1ncn2c1C(=O)N(C1CC1)C(C)(C(=O)NCc1cccc(C)c1)C2 (stereo unspecified)	0
Cc1cccc(-c2n[nH]n3c2nc(=O)c2ccc(C(=O)NCc4ccc5c(c4)OCO5)cc23)c1	0
COc1ccc(C2Oc3c(OC)cc(CCCO)cc3C2COC2OC(CO)C(O)C(O)C2O)cc1OC (stereo unspecified)	0
CCN(CC)CCCNC(=O)CCc1nnc2n(Cc3ccc(F)cc3)c(=O)c3ccccc3n12	+
COc1cc(C(=O)OCC2=CCC3C(C(=O)O)=COC(O[C@@H]4O[C@H](CO)[C@@H](O)[C@H](O)[C@H]4O)C23)ccc1O (stereo partly specified)	0
OCc1ccccc1O[C@@H]1O[C@H](CO)[C@@H](O)[C@H](O)[C@H]1O	0
CCN1CCN(Cc2ccc(-c3cc4c(N[C@H](C)c5ccccc5)ncnc4[nH]3)cc2)CC1	+
COc1cc2c(Nc3ccc(Cl)c(Cl)c3F)ncnc2cc1OCC1C[C@@H]2CN(C)C[C@@H]2C1 (stereo partly specified)	+
CCc1cccc(N2C(=O)c3cc4ccccc4n3CC2(C)C(=O)NCCC(C)C)c1 (stereo unspecified)	0
C=C(C(=O)O)C1CC(O)C2(C)CCCC(=C)C2C1 (stereo unspecified)	+
CCOCCOC1CCN(C(=O)c2cccc3[nH]ccc23)CC1	0
